Assay [1] has as its target Lysosomal acid glucosylceramidase (Homo sapiens) (UniProt P04062). Description: Glucocerebrosidase-p2 (AID 348; in the data active = potency below about 10 µM; note: potency is the fitted concentration of half-maximal effect). The settings on record: purified GBA, blue fluorogenic substrate, 40 min. The gist of the method: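 Compounds titrated from 0.6 nM upwards against 0.2 nM enzyme in pH 5.9 citric acid/KH2PO4, taurocholate, tween-20; blue fluorogenic substrate 80 uM, 40 min room temperature, stopped and read Ex 365/Em 440 for AC50.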

Assay [2] can be described thus: AP1 Signaling Pathway (AID 357).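 Note: ME-180 reporter cells stimulated with EGF at its EC50 level; % is set by controls: 0 for no effect and ±100 for the full control effect.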 The settings on record: ME-180 AP-1-bla reporter, EGF-induced, beta-lactamase ratio, 5 h; at 7.69 µM (top of the series) unless noted. The gist of the method:
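AP-1-bla ME-180 cells, Opti-MEM + 0.5% dialyzed FBS, plated overnight 37 °C. Cpd titration + EC50 EGF, 5 h 37 °C. CCF4 2.5 h RT; ex 405, em 460/530 ratio → %activity, AC50.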

Assay [3] has as its target Cytochrome P450 1A2 (Homo sapiens) (UniProt P05177). The experiment in a line: p450-cyp1a2 (AID 410; calls by dose curve; note: potency is the fitted concentration of half-maximal effect;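 for activity change, negative = inhibition: -100% = full effect of reference inhibitor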). The settings on record: recombinant CYP1A2, luciferin-ME demethylation, luminescence; series mostly up to 57 µM. The gist of the method:
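Inhibition was calculated relative to 57 uM furafylline (full inhibition). The reaction used human CYP1A2 at 20nM with Luciferin-ME at its Km, 100uM, driven by an NADPH-regenerating system for 60 min at room temperature.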

A short description of assay [4]: NFAT Signaling Pathway (AID 444).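 Note: carbachol stimulus at about its EC50 of 1 µM final; % is set by controls: 0 for no effect and ±100 for the full control effect.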 The settings on record: Jurkat NFAT-bla M1, carbachol, beta-lactamase ratio, 5 h; at 7.69 µM (top of the series) unless noted. The gist of the method: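 Jurkat cells carrying an NFAT-driven β-lactamase reporter and co-transfected muscarinic M1 receptor were treated with compound plus carbachol (1 uM final, an EC50 level) for 5 h at 37 °C. CCF4 loading followed for 1 h at RT; 460/530 nm ratio gave %activity.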

Assay [5] in a line: Stat Signaling Pathway (AID 446).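 Note: ME-180 cervical cancer cells given 40 pM IL-6 alongside compound; SIE-controlled beta-lactamase reporter measured as 460/530 nm FRET emission ratio; % is set by controls: 0 for no effect and ±100 for the full control effect.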 The settings on record: ME-180 SIE beta-lactamase reporter, IL-6 stimulated, 5 h; at 7.69 µM (top of the series) unless noted. The gist of the method:
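Reporter line: ME-180 cervical carcinoma, SIE-beta-lactamase. Treatment: compound with 40 pM IL-6, 5 hrs, 37 C, in low-serum OPTI-MEM with 10 mM HEPES pH 7.3. Detection: 460/530 nm fluorescence.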

For assay [6], the target named is Glucocorticoid receptor (Homo sapiens) (UniProt P04150). Description: GR-EFC Redistribution (AID 451; calls by dose curve; note: potency is the fitted concentration of half-maximal effect). The settings on record: CHO-K1 GR-EFC translocation, beta-gal luminescence, 2 h. In outline:
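CHO-K1 cells stably expressing nuclear-localized β-gal enzyme acceptor and GR fused C-terminally to the enzyme donor fragment; ligand-driven nuclear translocation restores β-gal by complementation. Compounds titrated up to 46 uM final, 2 h at 37 °C; luminescence read.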

Assay [7] concerns the target Mitogen-activated protein kinase 10 (Mus musculus) (UniProt Q61831). Description: JNK3 AlphaScreen Assay (AID 530).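 Note: kinase came from lysate of stimulated human HepG2 cells; % is set by controls: 0 for no effect and ±100 for the full control effect.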 The settings on record: JNK3 lysate, c-Jun phosphorylation; series mostly up to 57.1 µM. The gist of the method: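 JNK3 came from HepG2 lysates pre-activated with IL-1beta and TNF-alpha and phosphorylated biotinylated GST-cJun (1-79) at 10 uM ATP, pH 7.6, room temperature. Compounds were titrated. AlphaScreen signal used anti-phospho-cJun (Ser73) antibody.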
(In Alpha technology, singlet oxygen from a donor bead excites a nearby acceptor bead.)

For assay [8], the target named is 3',5'-cyclic-AMP phosphodiesterase 4B (Homo sapiens) (UniProt Q07343). Description: qHTS Assay for Inhibitors of PDE-IV (AID 607; active = well fitted activation curve with a large enough effect in the main read-out, with a control signal flat, not every such curve was filed as active; note: % of control where 0% means no effect). The settings on record: HEK293 ACTOne CNG channel cells, membrane potential fluorescence; series mostly up to 22.9 µM. The gist of the method:
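Cell-based read-out of cAMP via a modified cyclic nucleotide-gated channel and membrane potential dye (535/590 nm) in HEK293 cells expressing PDE4 endogenously. Compounds tested up to 22.9 uM final; 100 uM RO 20-1724 reference.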
A general note: Quantitative high-throughput screening tests each substance at several concentrations.

Assay [9] addresses Cytochrome P450 3A4 (Homo sapiens) (UniProt P08684). The experiment in a line: qHTS Assay for Activators of Cytochrome P450 3A4 (AID 885; active = well fitted curve in the direction sought with a large enough effect; an effect the other way counts as inactive or inconclusive; note: nearly all actives have a fitted effect of over 65% in size). The settings on record: recombinant CYP3A4, Luciferin-PPXE luminescence, 60 min; series mostly up to 57.1 µM. In outline:
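Signal was normalized against complete inhibition by 57 uM ketoconazole. The reaction used 20nM CYP3A4 with 25uM Luciferin-PPXE, 10-min compound preincubation and a 60-min NADPH-supported step at RT.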

For assay [10], the target named is Cytochrome P450 2D6 (Homo sapiens) (UniProt P10635). Description: qHTS Assay for Inhibitors and Substrates of Cytochrome P450 2D6 (AID 891; active = well fitted curve in the direction sought with a large enough effect; an effect the other way counts as inactive or inconclusive; note: nearly all actives have a fitted effect of over 60% in size; note: potency is the fitted concentration of half-maximal effect). The settings on record: recombinant CYP2D6, luciferin-ME EGE luminescence; series mostly up to 57.1 µM. The gist of the method: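 Human CYP2D6 (5 nM) with 30 uM Luciferin-ME EGE (at Km) in 100 mM KPO4, compound preincubated 10 min, then NADPH regeneration system for 60 min at room temperature. Luciferin read by luminescence; normalized to 1.43 uM quinidine.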
Chain of Cytochrome P450 2D6 (Homo sapiens) (P10635 whole entry, looked up): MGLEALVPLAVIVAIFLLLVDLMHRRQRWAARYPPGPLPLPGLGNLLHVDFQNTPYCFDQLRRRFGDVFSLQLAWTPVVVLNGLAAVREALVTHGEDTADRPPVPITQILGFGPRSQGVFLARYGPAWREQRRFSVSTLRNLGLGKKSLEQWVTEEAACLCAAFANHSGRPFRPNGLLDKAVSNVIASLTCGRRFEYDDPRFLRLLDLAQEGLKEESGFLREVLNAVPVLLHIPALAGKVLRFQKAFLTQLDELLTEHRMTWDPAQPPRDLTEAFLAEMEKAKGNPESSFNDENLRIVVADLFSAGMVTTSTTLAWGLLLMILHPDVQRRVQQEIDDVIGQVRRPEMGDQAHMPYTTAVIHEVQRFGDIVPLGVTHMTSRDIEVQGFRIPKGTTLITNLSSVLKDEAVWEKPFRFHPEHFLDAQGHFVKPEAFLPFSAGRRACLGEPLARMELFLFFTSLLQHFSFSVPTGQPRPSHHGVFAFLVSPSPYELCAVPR

Assay [11] concerns the target Cytochrome P450 2C19 (Homo sapiens) (UniProt P33261). Description: qHTS Assay for Inhibitors and Substrates of Cytochrome P450 2C19 (AID 899; active = well fitted curve in the direction sought with a large enough effect; an effect the other way counts as inactive or inconclusive; note: nearly all actives have a fitted effect of over 60% in size; note: potency is the fitted concentration of half-maximal effect). The settings on record: recombinant CYP2C19, luciferin-H EGE luminescence; series mostly up to 57.1 µM. In outline: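 In 50mM KPO4, the reaction held 5nM enzyme and KM-level (10uM) Luciferin-H EGE; it ran 60 min at 37C after NADPH regeneration and a 10 min compound preincubation. Luminescence values were scaled to 57uM ketoconazole as complete inhibition.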

The nature of assay [12]: qHTS Assay for Lipid Storage Modulators (AID 1519; calls by dose curve). The settings on record: Drosophila S3 cells, BODIPY lipid droplet/cell ratio, laser cytometry, cells loaded with oleic acid; for activity change, negative = inhibition: at 57.5 µM (top of the series). The gist of the method:
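Cells seeded at 5,000 per well were treated with compounds over a concentration series and loaded with oleic acid (400 uM, as added). Lipid droplet fluorescence (488 nm excitation, 500-530 nm channel) was read by laser-scanning cytometry and normalized to 20 uM Triacsin C.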

A short description of assay [13]: Primary qHTS for small molecule stabilizers of the endoplasmic reticulum resident proteome: Secreted ER Calcium Modulated Protein (SERCaMP) assay (AID 1508630; active = well fitted curve in the direction sought with a large enough effect; an effect the other way counts as inactive or inconclusive; note: % is set by controls: 0 for no effect and ±100 for the full control effect). The settings on record: SH-SY5Y GLuc-SERCaMP (Gaussia luciferase released on ER calcium loss) secretion, thapsigargin, luminescence; series mostly up to 38.4 µM. In outline: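 GLuc-SERCaMP-expressing SH-SY5Y cells, pretreated 16 h with compound, are challenged with thapsigargin to empty ER calcium stores; after 4 h, coelenterazine is added directly to the medium and luminescence is imaged.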

Where [14] appears, read: measured here: cell count channel max response.
[15] abbreviates: measured here: lipid channel max response.

Inconclusive results are not listed. Calls of active or inactive are those of the source. Unless noted, calls come from the whole dose curve; as a rule, active = well fitted curve in either direction with a large enough effect (not every such curve was filed as active); inconclusive = small, poorly fitted or top-dose-only effect, or another doubt; inactive = flat fitted curve, though single readings scatter. A value given as a limit tells only on which side of the number the result lay.

Chain of Lysosomal acid glucosylceramidase (Homo sapiens) (P04062 whole entry, looked up): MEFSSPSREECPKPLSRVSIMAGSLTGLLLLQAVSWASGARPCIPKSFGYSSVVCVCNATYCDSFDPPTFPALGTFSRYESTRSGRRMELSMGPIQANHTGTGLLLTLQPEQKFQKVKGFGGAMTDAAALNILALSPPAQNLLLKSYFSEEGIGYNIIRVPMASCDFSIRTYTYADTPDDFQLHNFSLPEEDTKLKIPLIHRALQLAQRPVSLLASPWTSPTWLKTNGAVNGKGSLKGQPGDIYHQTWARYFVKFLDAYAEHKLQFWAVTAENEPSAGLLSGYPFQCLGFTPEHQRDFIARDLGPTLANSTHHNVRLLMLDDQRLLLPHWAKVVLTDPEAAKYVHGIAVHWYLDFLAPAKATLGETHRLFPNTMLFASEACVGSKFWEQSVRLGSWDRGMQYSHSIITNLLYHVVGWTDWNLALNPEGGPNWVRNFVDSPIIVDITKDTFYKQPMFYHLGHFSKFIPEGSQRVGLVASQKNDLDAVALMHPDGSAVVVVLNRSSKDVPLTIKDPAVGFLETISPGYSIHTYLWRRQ
Chain of Cytochrome P450 3A4 (Homo sapiens) (P08684 whole entry, looked up): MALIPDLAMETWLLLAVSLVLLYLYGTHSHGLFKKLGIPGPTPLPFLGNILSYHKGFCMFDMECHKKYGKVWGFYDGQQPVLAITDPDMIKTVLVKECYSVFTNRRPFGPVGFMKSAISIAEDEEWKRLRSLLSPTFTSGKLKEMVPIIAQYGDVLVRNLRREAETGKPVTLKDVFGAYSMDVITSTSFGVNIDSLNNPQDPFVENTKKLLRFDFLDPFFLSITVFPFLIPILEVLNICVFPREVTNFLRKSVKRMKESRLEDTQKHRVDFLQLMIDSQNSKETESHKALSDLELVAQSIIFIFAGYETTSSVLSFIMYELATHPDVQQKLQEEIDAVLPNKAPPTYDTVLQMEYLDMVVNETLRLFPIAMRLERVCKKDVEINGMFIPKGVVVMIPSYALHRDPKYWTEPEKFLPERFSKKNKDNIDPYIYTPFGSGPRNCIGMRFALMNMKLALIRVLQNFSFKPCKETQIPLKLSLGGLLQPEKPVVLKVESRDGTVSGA
Chain of Cytochrome P450 1A2 (Homo sapiens) (P05177 whole entry, looked up): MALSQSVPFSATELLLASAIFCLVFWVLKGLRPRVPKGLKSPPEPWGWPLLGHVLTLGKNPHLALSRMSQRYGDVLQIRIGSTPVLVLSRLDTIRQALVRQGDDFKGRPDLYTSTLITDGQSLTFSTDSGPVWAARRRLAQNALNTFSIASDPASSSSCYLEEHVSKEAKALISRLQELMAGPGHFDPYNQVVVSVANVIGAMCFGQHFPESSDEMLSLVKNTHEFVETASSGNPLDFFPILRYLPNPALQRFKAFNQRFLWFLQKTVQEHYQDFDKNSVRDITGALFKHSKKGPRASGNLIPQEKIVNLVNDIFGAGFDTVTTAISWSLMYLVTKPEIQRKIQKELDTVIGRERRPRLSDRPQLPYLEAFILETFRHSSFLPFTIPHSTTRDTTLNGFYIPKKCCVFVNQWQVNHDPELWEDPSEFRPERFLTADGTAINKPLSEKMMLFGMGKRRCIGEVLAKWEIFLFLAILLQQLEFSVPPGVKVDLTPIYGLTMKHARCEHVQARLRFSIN
Chain of Glucocorticoid receptor (Homo sapiens) (P04150 whole entry, looked up, the tested form may be a part): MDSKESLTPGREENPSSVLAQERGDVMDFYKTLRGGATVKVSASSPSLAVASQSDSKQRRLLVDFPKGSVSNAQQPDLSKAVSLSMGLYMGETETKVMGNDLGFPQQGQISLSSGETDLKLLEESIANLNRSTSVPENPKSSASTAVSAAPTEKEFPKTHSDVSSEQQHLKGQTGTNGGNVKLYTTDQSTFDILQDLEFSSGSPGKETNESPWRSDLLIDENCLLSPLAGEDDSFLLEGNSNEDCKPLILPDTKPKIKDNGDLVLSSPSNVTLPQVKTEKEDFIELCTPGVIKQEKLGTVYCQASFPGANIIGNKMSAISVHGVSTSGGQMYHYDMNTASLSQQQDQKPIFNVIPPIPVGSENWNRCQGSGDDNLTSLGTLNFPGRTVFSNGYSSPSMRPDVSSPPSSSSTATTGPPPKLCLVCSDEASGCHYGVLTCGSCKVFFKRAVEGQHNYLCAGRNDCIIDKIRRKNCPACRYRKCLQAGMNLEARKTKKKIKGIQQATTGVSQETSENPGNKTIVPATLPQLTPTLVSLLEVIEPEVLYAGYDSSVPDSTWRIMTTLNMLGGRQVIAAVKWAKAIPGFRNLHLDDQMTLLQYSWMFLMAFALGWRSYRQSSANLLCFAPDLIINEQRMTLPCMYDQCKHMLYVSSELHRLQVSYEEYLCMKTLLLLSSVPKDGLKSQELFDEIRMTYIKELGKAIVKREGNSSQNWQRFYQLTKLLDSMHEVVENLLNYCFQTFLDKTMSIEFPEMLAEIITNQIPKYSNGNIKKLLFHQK
Chain of 3',5'-cyclic-AMP phosphodiesterase 4B (Homo sapiens) (Q07343 whole entry, looked up): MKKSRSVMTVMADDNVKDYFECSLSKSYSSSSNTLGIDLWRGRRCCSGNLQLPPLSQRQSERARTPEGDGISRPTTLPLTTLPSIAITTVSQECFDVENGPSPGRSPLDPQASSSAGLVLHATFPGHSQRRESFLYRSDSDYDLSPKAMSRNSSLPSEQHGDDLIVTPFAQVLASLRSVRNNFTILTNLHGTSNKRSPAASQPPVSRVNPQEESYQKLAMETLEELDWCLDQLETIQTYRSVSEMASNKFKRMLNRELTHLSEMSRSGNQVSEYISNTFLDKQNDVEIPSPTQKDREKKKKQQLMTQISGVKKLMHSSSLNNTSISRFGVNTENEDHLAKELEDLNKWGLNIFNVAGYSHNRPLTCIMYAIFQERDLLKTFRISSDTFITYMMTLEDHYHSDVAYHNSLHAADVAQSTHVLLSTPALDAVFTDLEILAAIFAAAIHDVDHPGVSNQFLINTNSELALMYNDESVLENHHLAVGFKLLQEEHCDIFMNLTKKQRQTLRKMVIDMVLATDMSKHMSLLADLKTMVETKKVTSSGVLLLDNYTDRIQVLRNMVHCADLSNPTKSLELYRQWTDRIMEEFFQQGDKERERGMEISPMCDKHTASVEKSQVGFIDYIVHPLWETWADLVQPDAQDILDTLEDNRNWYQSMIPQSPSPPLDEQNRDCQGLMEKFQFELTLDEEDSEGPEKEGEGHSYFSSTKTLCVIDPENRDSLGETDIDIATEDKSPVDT
Chain of Cytochrome P450 2C19 (Homo sapiens) (P33261 whole entry, looked up): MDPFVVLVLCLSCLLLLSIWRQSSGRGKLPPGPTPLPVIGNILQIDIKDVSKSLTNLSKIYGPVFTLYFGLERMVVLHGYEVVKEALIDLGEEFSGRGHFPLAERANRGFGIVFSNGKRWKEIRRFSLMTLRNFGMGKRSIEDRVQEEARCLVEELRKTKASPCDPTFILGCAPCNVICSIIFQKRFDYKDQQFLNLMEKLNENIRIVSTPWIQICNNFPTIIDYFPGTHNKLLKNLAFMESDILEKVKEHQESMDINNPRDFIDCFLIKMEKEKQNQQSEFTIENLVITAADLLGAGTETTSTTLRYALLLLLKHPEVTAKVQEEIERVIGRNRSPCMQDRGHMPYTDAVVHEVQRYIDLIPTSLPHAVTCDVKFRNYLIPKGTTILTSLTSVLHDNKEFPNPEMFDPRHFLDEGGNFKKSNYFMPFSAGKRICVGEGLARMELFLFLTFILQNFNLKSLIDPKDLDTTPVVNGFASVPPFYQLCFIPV

For `CC(C)NC(=O)N1CCCC2(CCN(C(=O)c3cccc(F)c3)CC2)C1`, the values for the Potency in assay [1] and in assay [6] were > 11.4 µM (inactive) and > 46 µM (inactive), respectively. The activity change, negative = inhibition in assay [2] is -13.6% (inactive); in assay [4] it was -16.5% (inactive); in assay [12] it was 3.5% (inactive). In addition, the Potency result in [3], in [8], in assay [9], in assay [10], in [11] and in assay [13] was “inactive” throughout. In addition, the activity, negative = inhibition in assay [5] was -2.81% (inactive). Besides, the compound was called inactive in assay [7]. Moreover, the max response was found to be 20.4% in [12] (setting [14]) and 27.6% in [12] (setting [15]).
For `CC(=O)N1CCC2(CC1)CCN(C(=O)Nc1cccc(F)c1)CC2`, the results for the Potency in assay [1], in [6] and in assay [10] were > 11.4 µM (inactive), > 46 µM (inactive) and 3.16 µM (active), respectively. Moreover, the activity change, negative = inhibition is -10.4% (inactive) in [2], 8.58% (inactive) in assay [4] and 3% (inactive) in assay [12]. The Potency result in [3], in assay [8] and in [13] was “inactive” throughout. Further, the activity, negative = inhibition in assay [5] is -7.06% (inactive). The compound was classed as inactive in [7]. For the same compound, the max response in [12] (setting [14]) is 11%; in assay [12] (setting [15]), 16.9%.
As to `O=C(c1cccc(F)c1)N1CCC[C@@]2(CCN(Cc3nccs3)C2)C1`, the Potency was > 11.4 µM (inactive) in assay [1], 12.6 µM (active) in assay [3], > 46 µM (inactive) in [6] and 2.51 µM (active) in assay [11]. Besides, the activity change, negative = inhibition in [2] was 2.29% (inactive); in assay [4], 7.56% (inactive); in [12], 3.24% (inactive). In addition, in [5], the activity, negative = inhibition was -0.114% (inactive). In addition, the compound was called inactive in assay [7]. Further, the Potency result in assay [8], in assay [9] and in assay [13] was “inactive” each time. Moreover, the max response is 16.4% in assay [12] (setting [14]) and 22.4% in [12] (setting [15]).
With `CS(=O)(=O)N1CCC2(CC1)CN(Cc1cc(C(F)(F)F)cc(C(F)(F)F)c1)C2`, the Potency is > 11.4 µM (inactive) in [1], > 46 µM (inactive) in [6] and 0.398 µM (active) in assay [10]. For the same compound, the values for the activity change, negative = inhibition in assay [2], in [4] and in [12] were 5.66% (inactive), -8.2% (inactive) and 2.23% (inactive), respectively. Besides, the Potency entry in [3], in assay [8] and in assay [13] was “inactive” throughout. Also, the activity, negative = inhibition in [5] was -3.12% (inactive). The compound was classed as inactive in assay [7]. For the same compound, the max response in assay [12] (setting [14]) was -5.23%; in assay [12] (setting [15]), 0.681%.
Consider `N#Cc1cccc(NC(=O)N2CC[C@@]3(CCCNC3)C2)c1`, for which the Potency is > 11.4 µM (inactive) in [1] and > 46 µM (inactive) in [6]. The results for the activity change, negative = inhibition in [2], in assay [4] and in assay [12] were 9.42% (inactive), 9.18% (inactive) and 1.94% (inactive), respectively. For the same compound, the Potency result in [3], in assay [9] and in assay [13] was “inactive” throughout. Further, the activity, negative = inhibition in assay [5] was -4.17% (inactive). The result in [7] was inactive. Further, the max response was -6.65% in assay [12] (setting [14]) and -1.99% in assay [12] (setting [15]).
Consider `Cn1cccc1C(=O)N1CCC[C@@]2(CCN(c3ccncc3)C2)C1`, for which the Potency is > 11.4 µM (inactive) in [1], 12.6 µM (active) in assay [3], > 46 µM (inactive) in [6] and 6.31 µM (active) in assay [11]. The activity change, negative = inhibition in [2] was -2.65% (inactive); in [4], -12.6% (inactive); in [12], -3.31% (inactive). In assay [5], the activity, negative = inhibition is 7.16% (inactive). Also, the result in assay [7] was inactive. For the same compound, the Potency entry in assay [8], in assay [9] and in [13] was “inactive” each time. Also, the max response in [12] (setting [14]) was -3.32%; in [12] (setting [15]) it was -4.8%.

Values taken from PubChem BioAssay (NCATS).
